# This excerpt belongs to a sample that is enriched for hits.
# Marburg entry inh: qHTS for inhibitors of binding or entry into cells for Marburg Virus; Marburg virus pseudotyped entry inhibition, cell reporter; Potency, µM (titrated, usually from 37.8 µM), most hits filed as inhibitors; hit rate 1.8% among 300,000; AID 540276, 2011; calls by dose curve; tested in HEK293 cells
# Lassa entry inh: qHTS for Inhibitors of binding or entry into cells for Lassa Virus; Lassa virus pseudotype entry inhibition, cell reporter; AID 540256, 2011; hit rate 1.2% among 300,000; Potency, µM (top dose mostly 37.9 µM), actives largely listed as inhibitors; calls by dose curve; tested in HEK293 cells; note: nearly all actives have a fitted effect of over 50% in size
# Vaccinia mCherry: qHTS for Stage-Specific Inhibitors of Vaccinia Orthopoxvirus: mCherry Reporter Primary qHTS; Vaccinia virus mCherry reporter infection, fluorescence; Potency, µM (series often up to 36.5 µM), hits mostly inhibitors; hit rate 0.63% among 310,000; calls by dose curve; tested in A549 cells; note: nearly all actives have a fitted effect of over 35% in size
# VACV Venus inh: qHTS for Stage-Specific Inhibitors of Vaccinia Orthopoxvirus: Venus Reporter Primary qHTS | Vaccinia virus Venus reporter expression, fluorescence | Potency, µM (top dose mostly 36.5 µM), most hits filed as inhibitors | hit rate 0.46% among 330,000; calls by dose curve; tested in A549 cells; note: nearly all actives have a fitted effect of over 30% in size
# Shiga toxin inh: A qHTS for Small Molecule Inhibitors of Shiga Toxin; Vero cells, Shiga toxin protein synthesis inhibition reporter; hit rate 9.2% among 290,000; inhibition, % at 38.7 µM; in the data active = inhibition mostly above about 28%, no sharp cut-off; inactive = mostly below about 43%
# CHX counter: Cycloheximide Counterscreen for Small Molecule Inhibitors of Shiga Toxin; max response, %; cell reporter, cycloheximide protein synthesis inhibition counterscreen; AID 2314, 2010; hit rate 12% among 300,000; in the data active = max response mostly above about 13%, no sharp cut-off; inactive = mostly below about 14%; note: read at 38.3 µM for the half of the compounds with a filed dose
# Hits are given with their value; i = inactive; ? = inconclusive; nt = no result given; ! = repeats disagree; [ ] = remark or other dose.
SMILES,Marburg entry inh,Lassa entry inh,Vaccinia mCherry,VACV Venus inh,Shiga toxin inh,CHX counter
CC1CCC(NC(=S)NCCN(C)C)CC1 (stereo not given),?,i,i,i,44.8,23.4
CCn1c(-c2ccccc2)c(C(=O)CC#N)c2ccccc21,?,i,i,i,i,i
O=C(CNCc1ccccc1)Nc1ccc(F)cc1,i,i,i,i,i,34.6
C=CCOC(=O)c1ccc(N2CCN(c3ccccc3)CC2)nc1,?,i,i,i,i,20
O=C(Nc1ccccc1)c1ccc(=O)n(Cc2cccc(Cl)c2)c1,?,i,i,i,i,i
COc1ccc(C2NN=C(c3ccc(C)cc3)S2)cc1OC (stereo not given),i,nt,i,i,92,38
Cc1nc2ccc(NC(=O)c3cccc(S(=O)(=O)N(C)c4ccccc4)c3)cc2s1,17.8µM,?,?,?,i,i
CCCOc1cccc(C(=O)Nc2cccc(NC(=O)c3ccco3)c2)c1,i,i,i,i,i,14
COc1ccccc1C(=O)NC(=O)COC(=O)C1CC2CCCC(C1)C2=O (stereo not given),i,i,i,i,i,i
O=C(Nc1ccc2c(c1)OCCO2)c1ccc(Cl)c(Cl)c1,?,?,i,i,84,45
CCOC(=O)N1CCN(CC(O)COc2ccccc2[N+](=O)[O-])CC1 (stereo not given),nt,nt,nt,nt,i,11
CCCCn1nnnc1C(c1ccccc1)N1CCN(c2cccc(C)c2C)CC1 (stereo not given),nt,nt,i,i,nt,nt
CS(=O)(=O)Nc1cccc(-c2nc(N3CCOCC3)c3ccccc3n2)c1,nt,nt,i,i,nt,nt
Cc1cc(C(F)(F)F)n(-c2nc(C(=O)NN)cs2)n1,i,i,i,i,i,i
C/C(=N\NC(=O)C1CC1c1ccccc1)c1ccc(C)s1 (stereo not given),i,?,i,i,i,i
O=C(Nc1nnc(-c2ccc(F)cc2)o1)c1ccc(S(=O)(=O)N2CCOCC2)cc1,7.9µM,?,i,i,i,i
C[C@@H]1CC[C@@]2(O[C@@H](CCO)C[C@H](O)[C@H]2O)O1,nt,nt,i,i,nt,nt
O=C(O)Cc1sc(Nc2ccc(C(=O)O)cc2)nc1-c1ccccc1,?,i,i,i,nt,nt
CCOc1cccc(C(=O)NC(=S)Nc2cccc(NC(=O)c3ccccc3Cl)c2)c1,?,?,i,i,i,14
COc1ccc(/C(O)=C2/C(=O)C(=O)N(Cc3cccnc3)C2c2ccccn2)cc1 (stereo not given),i,i,i,i,61,24
O=C(NC(=S)Nc1nc(-c2ccc([N+](=O)[O-])cc2)cs1)c1ccco1,i,i,i,i,51,18
O=C(N/N=C/c1ccc(OC(=O)c2ccccc2Cl)cc1)c1ccccn1,?,?,i,i,51,49
CC(C)COc1ccc(C(=O)Nc2cc(-c3ccccc3)no2)cc1,?,?,i[7.34 µM],i[7.34 µM],nt,nt
COc1ccc(NC(=O)N2CC(C)OC(C)C2)cc1OC (stereo not given),i,i,nt,nt,i,i
O=c1[nH]c(=S)c2n[nH]nc2[nH]1,nt,nt,i,i,nt,nt
SMILES,Marburg entry inh,Lassa entry inh,Vaccinia mCherry,VACV Venus inh,Shiga toxin inh,CHX counter
Nn1cnnc1N/N=C/c1ccc(Cl)cc1Cl,?,?,8.91µM,?,i,11.6
Cc1ccccc1C(=O)Nc1cccc(-c2ccc3nncn3n2)c1,?,?,i,i,i,i
CCOCc1ccccc1Nc1ncnc2onc(-c3ccc(Cl)cc3)c12,i,i,i,i,nt,nt
CSc1ccccc1OCc1cc(C(=O)N2CCN(c3ccccc3)CC2C)no1 (stereo not given),i,?,i,i,99,57
CCCCC(=O)OCc1nc2ccccc2s1,i,i,i,i,i,28
Fc1cccc(/C=N/Nc2nccnc2Cl)c1,nt,nt,nt,nt,98,48
CC(C)(C)c1ccc(C(=O)Nc2ccc([N+](=O)[O-])cn2)cc1,i,?,i,i,76,58
CCCn1nnc(NC(=O)/C=C/c2ccc(C(C)C)cc2)n1,nt,nt,nt,nt,i,i
CN(C)c1ccc(-c2noc(C3CCN(C(=O)Nc4ccc(Cl)cc4)CC3)n2)cc1,i,i,i,i,51.6,15.8
C/C(Cl)=C/CSc1nn2c(=O)c3ccccc3nc2s1,i,i,i,i,62,41
Cc1c(Cl)cccc1NC(=O)CCN1C(=O)c2ccccc2Sc2ncccc21,nt,i,i,i,nt,nt
COc1ccc(S(=O)(=O)N(C)CC(=O)Nc2ccc3c(c2)OCCO3)cc1,?,i,i,i,nt,nt
CCCOc1ccc(CCC(=O)N/N=C/c2ccco2)cc1,i,?,i,i,i,i
COC(=O)c1ccc(COc2ccc(C(=O)c3ccccc3)cc2)o1,i,i,?,i,i,i
O=C(NN=C1CCCC1)c1n[nH]c2c1CCC2,i,i,?,?,i,24
O=C(Nc1ncccn1)c1ccc([N+](=O)[O-])cc1,nt,nt,i,i,i,i
O=C(NNC(=O)c1cc(-c2ccccc2)nn1-c1ccccc1)c1ccccc1,?,i,i,i,i,8.5
CCOC(=O)C1C(C(=O)OC)=C(c2ccc(F)cc2)c2ccc(OC)cc2N1S(=O)(=O)C(F)(F)F (stereo not given),nt,nt,nt,nt,i,i
COc1ccc2cc(Br)ccc2c1CC(=O)NC1CC(C)(C)NC(C)(C)C1,18µM,?,nt,nt,i,i
Cc1ccc2c(C)c(C(=O)N3CCN(Cc4ccccn4)CC3)oc2c1C,nt,nt,nt,nt,i,17.0
O=C(Cc1ccccc1)Nc1ccccc1Oc1ccccc1,i,i,i,i,i,i
Nc1nc(-c2ccccc2)c(-c2ccccc2)s1,i,?,i,i,i,i
O=[N+]([O-])c1cc(-c2cnc3ccccc3n2)ccc1Cl,?,nt,i,i,i,i
CCOC(=O)Cc1csc(NC(=O)Nc2cccc(Cl)c2)n1,i,?,i,i,i,8.9
O=C(Oc1ccc(-c2nnco2)cc1)c1ccco1,?,i,i,i,nt,nt
SMILES,Marburg entry inh,Lassa entry inh,Vaccinia mCherry,VACV Venus inh,Shiga toxin inh,CHX counter
Fc1ccc2c(c1)[C@H]1OCC[C@H]1[C@@H](c1ccco1)N2,i,i,nt,nt,i,i
OCCN1CCN(c2cc(C(F)(F)F)nc3ccccc23)CC1,i,i,i,i,i,i
O=C(Oc1ccc(Br)cc1C(=O)/C=C/c1ccccc1F)c1ccco1,?,?,?,i,nt,nt
O=C(CCCSc1nc2ccccc2c(=O)[nH]1)c1ccccc1,nt,nt,nt,nt,i,i
C[N+]1(C)[C@@H]2CC[C@H]1CC(OC(=O)C(c1ccccc1)c1ccccc1)C2 (stereo not given in full),nt,nt,nt,nt,i,i
CC1(c2nnc(-c3ccccc3)o2)CC(c2ccc([N+](=O)[O-])cc2)=NO1 (stereo not given),nt,nt,i,i,nt,nt
O=C(O)Cc1sc(Nc2ccccc2)nc1-c1ccc(Cl)cc1,i,i,i,i,119,42

# Source: PubChem (National Center for Advancing Translational Sciences (NCATS))
